The supplement of paper PMC10646978
± gives the standard deviation.

Tests used:
Conditions in all cases: modulator concentration 10 µM
[1] = test system: RAW-Dual (murine macrophage reporter line); assay: NF-kB reporter (SEAP) activity fold change vs agonist alone; higher = enhanced NF-kB activity
In short: (§1)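 RAW-Dual murine macrophage reporter cells were plated at 50 000 per well in 384-well plates, pin-transferred compound to 10 μM final, and pre-incubated for 1 hour at 37 °C before a PRR agonist was added and the cells incubated overnight. NF-κB activity was read from supernatant SEAP with QUANTI-Blue at 620 nm absorbance, and IRF activity from Lucia luciferase with QUANTI-Luc by luminescence. Each signal was expressed as fold change by dividing by the mean agonist-only control on the same plate. Two replicate plates were averaged, with errors obtained by propagation.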

[2] = test system: RAW-Dual (murine macrophage reporter line); assay: IRF reporter (Lucia luciferase) activity fold change vs agonist alone; higher = enhanced IRF activity
In short: as §1

[3] = test system: RAW-Dual (murine macrophage reporter line); assay: viability score (confluency relative to resting cells, overnight) (fraction); higher = more viable, active = viable (0.7 or more)
In short: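 Confluency was the readout: RAW-Dual macrophages were imaged with IncuCyte after an overnight exposure to compound at 10 μM final. IncuCyte software produced two masks over all imaged wells. The viability score expresses confluency against resting cells, and both masks had to exceed 70% of resting cells for a compound to meet the cutoff.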

[4] = agonist: CpG ODN 1826 0.5 ug/mL

Row | SMILES | NF-kB reporter [1, 4] | NF-kB reporter ([1]; agonist: LPS 0.1 ug/mL) | NF-kB reporter ([1]; agonist: MPLA […]) | IRF reporter ([2]; agonist: 3'3'-cGAMP 10 ug/mL) | IRF reporter ([2]; agonist: LPS 0.1 ug/mL) | IRF reporter ([2]; agonist: MPLA […]) | viability score [3]
1 | O=S(=O)(NC1CC1)c1cnn(-c2ccccc2)c1 | 0.903 ± 0.048 | 0.908 ± 0.073 | 1.08 ± 0.079 | 1.07 ± 0.062 | 1.3 ± 0.3 | 1.52 ± 0.57 | 0.964 (active)
2 | CN1C(C(=O)Nc2ccccn2)=C(O)c2ccccc2S1(=O)=O | 0.654 ± 0.063 | 0.901 ± 0.047 | 1.11 ± 0.097 | 0.943 ± 0.056 | 1.25 ± 0.077 | 1.35 ± 0.11 | 1.02 (active)
3 | COc1cc(NC(=O)NCc2nc(C)cc(N3CCOCC3)n2)cc(OC)c1 | 1.33 ± 0.32 | 1.04 ± 0.053 | 1.07 ± 0.11 | 0.886 ± 0.031 | 1.15 ± 0.14 | 1.09 ± 0.11 | 0.982 (active)
4 | CC(=O)NO | 0.863 ± 0.12 | 0.93 ± 0.071 | 0.953 ± 0.053 | 0.834 ± 0.068 | 0.901 ± 0.15 | 0.977 ± 0.092 | 1 (active)
5 | Cl.Cl.Fc1ccc(C(c2ccc(F)cc2)N2CCN(CC=Cc3ccccc3)CC2)cc1 | 0.834 ± 0.063 | 0.999 ± 0.065 | 1.15 ± 0.029 | 0.956 ± 0.089 | 0.896 ± 0.051 | 1.1 ± 0.16 | 0.996 (active)
6 | Cc1cc(OCC(O)Cn2cnc3ccccc32)ccc1Cl (configuration not stated) | 1.05 ± 0.06 | 1.1 ± 0.084 | 1.14 ± 0.082 | 0.913 ± 0.035 | 0.9 ± 0.086 | 0.685 ± 0.12 | 0.906 (active)
7 | O=C(NCCn1nc(-c2ccccn2)c2c1CCCC2)c1c(F)cccc1Cl | 1.12 ± 0.062 | 1.19 ± 0.12 | 0.921 ± 0.043 | 0.975 ± 0.049 | 1.1 ± 0.068 | 1.2 ± 0.26 | 1 (active)
8 | Cc1[nH]c2ccc(Br)cc2c(=O)c1CN1CCCCC1 | 0.828 ± 0.092 | 0.97 ± 0.054 | 0.899 ± 0.054 | 0.951 ± 0.035 | 1.25 ± 0.17 | 0.92 ± 0.091 | 1 (active)
9 | Nc1ncn([C@@H]2O[C@H](CO)[C@@H](O)[C@H]2O)c(=O)n1 | 1.55 ± 0.066 | 0.569 ± 0.045 | 1.99 ± 0.16 | 0.549 ± 0.035 | 0.433 ± 0.049 | 0.502 ± 0.1 | 0.745 (active)
10 | CCOC(=O)C1=C(C)NC(C)=C(C(=O)OCC)C1c1ccccc1/C=C/C(=O)OC(C)(C)C | 1.04 ± 0.15 | 1.14 ± 0.3 | 1.14 ± 0.26 | 0.586 ± 0.032 | 1.39 ± 0.29 | 1.15 ± 0.086 | 0.965 (active)
11 | O=C(CCCc1ccccc1)NCC1(O)CCCC1 | 0.858 ± 0.079 | 0.968 ± 0.078 | 0.867 ± 0.049 | 0.968 ± 0.05 | 0.977 ± 0.061 | 0.917 ± 0.23 | 1.01 (active)
12 | CSc1nc2ccc(Nc3nc(N4CCCC4)nc(N4CCCC4)n3)cc2s1 | 0.838 ± 0.086 | 0.962 ± 0.06 | 1.05 ± 0.096 | 0.906 ± 0.043 | 1.31 ± 0.13 | 1.55 ± 0.15 | 1.02 (active)
13 | NC(=NOC(=O)C(c1ccccc1)C1CCCC1)c1ccccn1 (configuration not stated) | 0.796 ± 0.062 | 0.857 ± 0.055 | 1.06 ± 0.1 | 0.613 ± 0.042 | 1.38 ± 0.083 | 1.62 ± 0.15 | 0.982 (active)
14 | O=C1C(CCS(=O)c2ccccc2)C(=O)N(c2ccccc2)N1c1ccccc1 (configuration not stated) | 0.833 ± 0.042 | 0.955 ± 0.076 | 0.954 ± 0.056 | 1.01 ± 0.068 | 1.22 ± 0.2 | 1.31 ± 0.44 | 1.02 (active)
15 | CN1CCC(=C2c3ccccc3CCc3sccc32)CC1.O=C(O)CC(O)C(=O)O | 0.574 ± 0.054 | 0.705 ± 0.035 | 0.868 ± 0.094 | 0.692 ± 0.036 | 1.09 ± 0.073 | 1 ± 0.12 | 0.385 (inactive)
16 | CCOC(=O)C1=C(C)NC(=O)N(C(C)=O)C1c1ccc(Br)cc1 (configuration not stated) | 0.554 ± 0.032 | 0.898 ± 0.1 | 0.868 ± 0.052 | 1.28 ± 0.044 | 1.66 ± 0.14 | 1.34 ± 0.2 | 0.621 (inactive)
17 | O=C(Cn1cnc(-c2ccc(F)cc2)cc1=O)N1CCOCC1 | 0.891 ± 0.06 | 1.07 ± 0.13 | 1.18 ± 0.075 | 1.04 ± 0.047 | 1.3 ± 0.27 | 1.44 ± 0.45 | 0.99 (active)
18 | O=C(C=Cc1ccco1)Nc1ccc(C(=O)O)cc1NC(=O)C=Cc1ccco1 | 0.691 ± 0.069 | 1.11 ± 0.061 | 0.932 ± 0.056 | 0.884 ± 0.028 | 1.27 ± 0.19 | 0.976 ± 0.27 | 1.02 (active)

Row | SMILES | NF-kB reporter [1, 4] | NF-kB reporter ([1]; agonist: LPS 0.1 ug/mL) | NF-kB reporter ([1]; agonist: MPLA […]) | IRF reporter ([2]; agonist: 3'3'-cGAMP 10 ug/mL) | IRF reporter ([2]; agonist: LPS 0.1 ug/mL) | IRF reporter ([2]; agonist: MPLA […]) | viability score [3]
19 | CC(=O)N1CC(c2ccc(OC(C)C)cc2)CC1=O (configuration not stated) | 1.07 ± 0.23 | 1.04 ± 0.084 | 0.961 ± 0.088 | 1.05 ± 0.03 | 1.22 ± 0.15 | 1.36 ± 0.16 | 0.999 (active)
20 | CCOC(=O)C1=C(C)NC(C)=C(C(=O)OCC)C1c1ccc(OC)cc1OC | 1.01 ± 0.21 | 1.27 ± 0.12 | 1.16 ± 0.18 | 1.01 ± 0.033 | 1 ± 0.24 | 1.25 ± 0.24 | 1 (active)
21 | CS(=O)(=O)N1CCCCC1C(=O)N(CC1CCCO1)c1nc2c(F)cccc2s1 (configuration not stated) | 0.814 ± 0.072 | 1.02 ± 0.1 | 0.773 ± 0.054 | 1.24 ± 0.078 | 1.19 ± 0.077 | 1.23 ± 0.16 | 0.966 (active)
22 | COc1cccc(C=NNc2nnc(C)c(=O)[nH]2)c1OC | 0.888 ± 0.27 | 1.08 ± 0.094 | 0.993 ± 0.12 | 0.952 ± 0.038 | 1.09 ± 0.22 | 1.15 ± 0.29 | 1.01 (active)
23 | CCC(=O)CC(O)(c1ccccc1)C(F)(F)F (configuration not stated) | 1.04 ± 0.099 | 0.955 ± 0.19 | 1.02 ± 0.049 | 1.01 ± 0.14 | 0.953 ± 0.061 | 1.01 ± 0.11 | 0.996 (active)
24 | Cc1c(-c2ccccc2)nc2ccccc2c1C(=O)Nc1ccc(F)cc1F | 0.568 ± 0.25 | 0.889 ± 0.097 | 0.689 ± 0.11 | 0.918 ± 0.061 | 1.36 ± 0.1 | 1.12 ± 0.19 | 0.953 (active)
25 | COc1ccc(N2C(=O)C(=Cc3ccc([N+](=O)[O-])s3)SC2=S)cc1 | 0.879 ± 0.17 | 1.55 ± 0.14 | 1.71 ± 0.16 | 0.439 ± 0.012 | 1.25 ± 0.23 | 1.2 ± 0.26 | 0.9 (active)
26 | COc1ccc(-c2cc(C(F)F)nn2-c2ccc(S(N)(=O)=O)cc2)cc1F | 0.989 ± 0.29 | 0.98 ± 0.05 | 0.993 ± 0.068 | 0.935 ± 0.052 | 1.3 ± 0.24 | 1.23 ± 0.18 | 0.998 (active)
27 | Cc1ncn(CC(=O)N2CC(Oc3cccc(C(F)(F)F)n3)C2)c(=O)c1C | 0.986 ± 0.059 | 1.09 ± 0.086 | 0.9 ± 0.08 | 0.83 ± 0.12 | 1.21 ± 0.086 | 1.25 ± 0.097 | 1 (active)
28 | CCS(=O)(=O)N1N=C(c2ccc(NS(C)(=O)=O)cc2)CC1c1ccccc1 (configuration not stated) | 0.947 ± 0.073 | 0.998 ± 0.078 | 1.12 ± 0.12 | 0.963 ± 0.034 | 1.29 ± 0.15 | 1.4 ± 0.23 | 1.02 (active)
29 | Cc1nnc(NN=Cc2ccc(Cl)c([N+](=O)[O-])c2)[nH]c1=O | 1.08 ± 0.12 | 1.02 ± 0.088 | 1.09 ± 0.045 | 1.01 ± 0.17 | 1 ± 0.082 | 1.07 ± 0.13 | 0.997 (active)
30 | Cc1cccc(NC(=O)Cc2c(C)nc(SCc3ccccc3F)[nH]c2=O)c1C | 0.996 ± 0.059 | 1.13 ± 0.088 | 1.03 ± 0.081 | 0.938 ± 0.043 | 0.97 ± 0.081 | 0.937 ± 0.21 | 0.997 (active)
31 | O=[N+]([O-])c1ccc(Cl)c(C=Nc2cccc3c(N=Cc4cc([N+](=O)[O-])ccc4Cl)cccc23)c1 | 0.841 ± 0.047 | 1.07 ± 0.078 | 0.988 ± 0.086 | 0.816 ± 0.05 | 1.56 ± 0.1 | 1.26 ± 0.13 | 1 (active)
32 | S=C(NCCN1CCCCC1)NCc1ccccc1 | 0.962 ± 0.14 | 1 ± 0.055 | 0.99 ± 0.12 | 1.01 ± 0.035 | 1.33 ± 0.14 | 1.22 ± 0.12 | 1.01 (active)
33 | Cc1cc(C)c(-c2csc(NC(=O)C=Cc3cccs3)n2)c(C)c1 | 0.618 ± 0.048 | 0.873 ± 0.091 | 1.44 ± 0.066 | 1.02 ± 0.071 | 1.12 ± 0.097 | 1.89 ± 0.17 | 0.8 (active)
34 | COC(=O)C1=C(C)NC(C)=C(C(=O)O[C@@H]2CCCN(Cc3ccccc3)C2)[C@@H]1c1cccc([N+](=O)[O-])c1 [Prestw-1766] | 0.317 ± 0.025 | 0.731 ± 0.069 | 0.717 ± 0.071 | 0.412 ± 0.043 | 1.1 ± 0.14 | 0.886 ± 0.21 | 1.07 (active)
35 | CN1CCN(C(=O)C(C)(c2ccccc2)c2ccccc2)CC1 | 0.804 ± 0.063 | 1.1 ± 0.062 | 0.946 ± 0.056 | 0.981 ± 0.039 | 1.22 ± 0.13 | 1.08 ± 0.17 | 1 (active)
36 | CC1CCN(c2cc(N3CCNCC3)ncn2)CC1 | 0.972 ± 0.32 | 1.08 ± 0.054 | 1.02 ± 0.069 | 0.932 ± 0.032 | 1.11 ± 0.17 | 1.26 ± 0.26 | 0.997 (active)
